This passage reports residual activity results from ChEMBL document CHEMBL2218924, “A broad activity screen in support of a chemogenomic map for kinase signalling research and drug discovery” (Biochem J, 2013).

Assay [1] deals with Tyrosine-protein kinase SYK (Homo sapiens) (UniProt P43405). Conditions: at 10 µM.
Assay [2] deals with T1, Mitogen-activated protein kinase kinase kinase 7 (Homo sapiens) (UniProt O43318).
T1 sequence (whole entry): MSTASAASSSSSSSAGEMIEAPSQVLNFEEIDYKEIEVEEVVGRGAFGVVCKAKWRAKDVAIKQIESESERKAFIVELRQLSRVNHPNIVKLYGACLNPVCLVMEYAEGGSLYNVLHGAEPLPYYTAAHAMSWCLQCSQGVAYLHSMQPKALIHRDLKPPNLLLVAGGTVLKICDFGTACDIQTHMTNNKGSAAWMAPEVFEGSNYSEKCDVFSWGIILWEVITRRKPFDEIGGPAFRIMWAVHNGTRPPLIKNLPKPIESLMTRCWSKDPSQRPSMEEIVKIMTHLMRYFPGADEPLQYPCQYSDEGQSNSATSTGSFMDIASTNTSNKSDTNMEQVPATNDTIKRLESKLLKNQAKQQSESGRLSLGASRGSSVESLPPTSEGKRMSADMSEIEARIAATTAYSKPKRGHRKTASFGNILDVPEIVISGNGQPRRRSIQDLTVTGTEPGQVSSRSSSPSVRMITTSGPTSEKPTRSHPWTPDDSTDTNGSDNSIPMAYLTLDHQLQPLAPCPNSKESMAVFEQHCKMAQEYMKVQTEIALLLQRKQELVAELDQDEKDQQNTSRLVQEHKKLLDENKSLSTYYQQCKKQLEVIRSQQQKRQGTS
Conditions: at 1 µM.

Assay [3] concerns the target T1, Mitogen-activated protein kinase kinase kinase 7 (Homo sapiens). The note with it: at 10 µM.
Assay [4] has as its target T2, Serine/threonine-protein kinase TAO1 (Homo sapiens) (UniProt Q7L7X3).
T2 sequence (whole entry): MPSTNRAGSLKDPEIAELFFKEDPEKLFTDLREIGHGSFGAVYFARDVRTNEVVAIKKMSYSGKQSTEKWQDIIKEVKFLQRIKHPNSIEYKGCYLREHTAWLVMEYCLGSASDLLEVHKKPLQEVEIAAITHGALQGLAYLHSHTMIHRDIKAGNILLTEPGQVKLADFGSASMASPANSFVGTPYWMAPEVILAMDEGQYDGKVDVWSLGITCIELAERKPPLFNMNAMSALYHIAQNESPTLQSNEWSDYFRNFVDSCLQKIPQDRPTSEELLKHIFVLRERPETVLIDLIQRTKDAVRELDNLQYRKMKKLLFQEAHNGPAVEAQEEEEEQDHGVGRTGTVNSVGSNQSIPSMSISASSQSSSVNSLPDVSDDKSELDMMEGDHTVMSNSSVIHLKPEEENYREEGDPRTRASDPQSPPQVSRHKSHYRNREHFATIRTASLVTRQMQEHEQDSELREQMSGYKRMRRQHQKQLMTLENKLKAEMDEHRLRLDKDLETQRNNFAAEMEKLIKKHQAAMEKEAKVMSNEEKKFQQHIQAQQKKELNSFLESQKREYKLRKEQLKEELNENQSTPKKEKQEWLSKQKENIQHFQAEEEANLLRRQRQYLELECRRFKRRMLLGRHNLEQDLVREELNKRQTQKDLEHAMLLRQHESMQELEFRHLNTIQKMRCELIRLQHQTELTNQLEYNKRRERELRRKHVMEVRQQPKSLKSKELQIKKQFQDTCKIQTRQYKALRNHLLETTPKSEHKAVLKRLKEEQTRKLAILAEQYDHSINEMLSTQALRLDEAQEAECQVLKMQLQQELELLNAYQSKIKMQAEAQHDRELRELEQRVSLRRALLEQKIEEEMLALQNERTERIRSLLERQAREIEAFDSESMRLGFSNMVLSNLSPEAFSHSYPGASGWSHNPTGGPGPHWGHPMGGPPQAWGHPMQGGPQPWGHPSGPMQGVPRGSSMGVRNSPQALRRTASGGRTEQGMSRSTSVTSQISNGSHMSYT
Conditions: at 1 µM.

Assay [5] deals with T2, Serine/threonine-protein kinase TAO1 (Homo sapiens). The note with it: at 10 µM.
For assay [6], the target named is T3, Serine/threonine-protein kinase TAO2 (Homo sapiens) (UniProt Q9UL54).
T3 sequence (whole entry): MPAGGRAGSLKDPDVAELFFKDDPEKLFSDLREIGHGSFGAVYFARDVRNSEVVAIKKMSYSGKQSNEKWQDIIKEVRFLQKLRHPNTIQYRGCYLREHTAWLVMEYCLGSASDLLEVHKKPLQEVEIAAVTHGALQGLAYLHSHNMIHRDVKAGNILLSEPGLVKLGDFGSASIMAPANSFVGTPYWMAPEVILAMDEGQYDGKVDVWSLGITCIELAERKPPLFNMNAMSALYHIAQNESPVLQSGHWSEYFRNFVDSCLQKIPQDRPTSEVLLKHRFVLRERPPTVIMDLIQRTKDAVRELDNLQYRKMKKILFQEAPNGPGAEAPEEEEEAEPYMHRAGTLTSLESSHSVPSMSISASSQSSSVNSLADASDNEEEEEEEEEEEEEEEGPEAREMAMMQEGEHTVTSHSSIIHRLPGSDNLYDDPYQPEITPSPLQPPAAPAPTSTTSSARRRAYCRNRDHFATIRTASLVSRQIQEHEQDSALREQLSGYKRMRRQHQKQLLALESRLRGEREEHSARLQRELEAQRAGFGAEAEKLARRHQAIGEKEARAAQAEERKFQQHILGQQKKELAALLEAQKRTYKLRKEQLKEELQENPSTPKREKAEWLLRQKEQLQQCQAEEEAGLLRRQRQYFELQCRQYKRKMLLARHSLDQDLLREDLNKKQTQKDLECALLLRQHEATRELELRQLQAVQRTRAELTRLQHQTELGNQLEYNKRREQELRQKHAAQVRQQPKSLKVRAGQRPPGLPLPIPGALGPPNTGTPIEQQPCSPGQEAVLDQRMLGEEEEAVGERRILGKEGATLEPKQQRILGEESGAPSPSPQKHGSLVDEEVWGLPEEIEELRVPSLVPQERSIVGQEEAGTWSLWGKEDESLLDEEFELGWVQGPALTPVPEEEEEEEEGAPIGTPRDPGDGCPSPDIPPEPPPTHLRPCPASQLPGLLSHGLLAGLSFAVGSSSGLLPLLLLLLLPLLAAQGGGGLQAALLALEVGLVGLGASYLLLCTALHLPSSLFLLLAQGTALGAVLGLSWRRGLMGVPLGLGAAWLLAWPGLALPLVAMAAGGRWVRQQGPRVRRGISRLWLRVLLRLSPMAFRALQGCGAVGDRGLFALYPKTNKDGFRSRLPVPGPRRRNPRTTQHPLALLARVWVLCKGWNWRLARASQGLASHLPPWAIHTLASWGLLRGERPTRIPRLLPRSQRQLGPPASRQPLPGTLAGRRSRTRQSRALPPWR
The note with it: at 1 µM.

Assay [7] has as its target T3, Serine/threonine-protein kinase TAO2 (Homo sapiens). Conditions: at 10 µM.
Assay [8] has as its target T4, Serine/threonine-protein kinase TAO3 (Homo sapiens) (UniProt Q9H2K8).
T4 sequence (whole entry): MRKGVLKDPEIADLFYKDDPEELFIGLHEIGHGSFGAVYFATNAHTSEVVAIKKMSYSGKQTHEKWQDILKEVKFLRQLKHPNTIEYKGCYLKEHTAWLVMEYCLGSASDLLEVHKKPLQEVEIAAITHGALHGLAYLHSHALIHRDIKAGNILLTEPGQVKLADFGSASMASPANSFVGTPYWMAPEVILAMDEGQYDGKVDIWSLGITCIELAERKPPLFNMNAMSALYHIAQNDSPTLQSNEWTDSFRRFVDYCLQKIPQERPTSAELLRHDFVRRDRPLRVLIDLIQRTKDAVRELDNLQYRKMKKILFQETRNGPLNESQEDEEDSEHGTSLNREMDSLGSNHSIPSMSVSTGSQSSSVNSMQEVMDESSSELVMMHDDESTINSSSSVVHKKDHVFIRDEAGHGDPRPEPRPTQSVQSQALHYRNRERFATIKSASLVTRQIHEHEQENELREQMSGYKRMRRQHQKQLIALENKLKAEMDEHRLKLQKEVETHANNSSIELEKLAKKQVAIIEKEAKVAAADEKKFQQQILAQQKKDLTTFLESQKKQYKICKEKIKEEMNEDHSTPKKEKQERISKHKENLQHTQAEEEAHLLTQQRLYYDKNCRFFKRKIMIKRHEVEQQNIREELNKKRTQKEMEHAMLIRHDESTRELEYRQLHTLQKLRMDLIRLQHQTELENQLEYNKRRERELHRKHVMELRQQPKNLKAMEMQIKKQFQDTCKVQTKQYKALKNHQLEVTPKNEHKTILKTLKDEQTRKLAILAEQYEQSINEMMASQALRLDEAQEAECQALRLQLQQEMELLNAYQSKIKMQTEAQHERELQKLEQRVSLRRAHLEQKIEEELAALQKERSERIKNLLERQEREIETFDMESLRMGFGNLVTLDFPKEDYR
The note with it: at 1 µM.

Assay [9] has as its target T4, Serine/threonine-protein kinase TAO3 (Homo sapiens). The note with it: at 10 µM.
Assay [10] addresses T5, Serine/threonine-protein kinase TBK1 (Homo sapiens) (UniProt Q9UHD2).
T5 sequence (whole entry): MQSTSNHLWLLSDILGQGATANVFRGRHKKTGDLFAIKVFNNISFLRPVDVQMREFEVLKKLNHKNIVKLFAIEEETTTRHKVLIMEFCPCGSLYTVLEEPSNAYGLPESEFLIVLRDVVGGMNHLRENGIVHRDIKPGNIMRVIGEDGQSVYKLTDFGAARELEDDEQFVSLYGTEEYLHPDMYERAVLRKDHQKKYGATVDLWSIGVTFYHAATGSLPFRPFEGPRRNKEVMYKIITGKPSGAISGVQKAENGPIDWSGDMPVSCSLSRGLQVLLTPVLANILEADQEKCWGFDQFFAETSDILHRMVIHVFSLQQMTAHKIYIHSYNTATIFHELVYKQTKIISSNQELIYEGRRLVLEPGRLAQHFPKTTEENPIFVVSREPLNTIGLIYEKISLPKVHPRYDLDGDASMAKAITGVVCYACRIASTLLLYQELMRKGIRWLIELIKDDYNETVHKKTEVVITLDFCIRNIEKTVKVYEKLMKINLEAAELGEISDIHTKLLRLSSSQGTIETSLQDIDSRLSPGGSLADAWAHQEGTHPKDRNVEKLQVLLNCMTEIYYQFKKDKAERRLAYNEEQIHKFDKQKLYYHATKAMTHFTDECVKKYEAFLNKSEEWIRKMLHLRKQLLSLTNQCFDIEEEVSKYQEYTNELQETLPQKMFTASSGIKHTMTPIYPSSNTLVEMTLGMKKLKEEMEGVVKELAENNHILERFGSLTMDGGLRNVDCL
The note with it: at 1 µM.

Regarding `O=C(Nc1cccc(Nc2nccc(Nc3cccc(C(F)(F)F)c3)n2)c1)C1CC1`, the residual activity in assay [1] was found to be 75%; in assay [2], 105%; in assay [3] it was 99%; in [4], 95%; in assay [5], 56%; in assay [6], 92%. The residual activity in assay [7] is 29%; in assay [8] it was 104%; in [9], 67%; in [10], 78%.
